Source: PubChem BioAssay (several laboratories)
SKKanGAS inh: S. pyogenes SKKanGAS growth inhibitors in kanamycin, primary screen, streptokinase expression inhibitor project, SKKanGAS strain, BacTiter-Glo luminescence; 6 h; actives 1.3% (n = 300,000); inhibition, % at 7.5 µM;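 active = mean replicate score, as percent of positive control median, at least 50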;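 note: strain carries kanamycin resistance gene driven by streptokinase promoter and grows in 40 µg/ml kanamycin; loss of luminescence reflects streptokinase promoter inhibition or plain growth inhibition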
PfHsp90 set2: growth inhibition of PfHsp90-expressing yeast, primary screen, antimalarial PfHsp90 inhibitor project, S. cerevisiae, BacTiter-Glo luminescence, single point, set 2; BacTiter-Glo ATP, 48 h; yeast lacking PDR1 and PDR3 efflux regulators; inhibition, % at 9.4 µM; actives 0.32% (n = 310,000); AID 504621, 2011;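 active = every replicate shows inhibition above about 80%, whatever the replicate mean, limit read from the data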
TIM10 inh: growth inhibitors of isogenic TIM10 control yeast, primary screen, counter-screen for tim10-1 yeast inhibitor project, luminescence, uHTS; S. cerevisiae TIM10 strain growth, BacTiter-Glo luminescence, 24 h; inhibition, % at 10 µM; actives 1.4% (n = 330,000); AID 463195, 2010;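 active = inhibition of 40% or more at the single tested concentration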;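 note: wild-type TIM10 isogenic control strain grown at permissive 25 °C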
tim23-1 inh: growth inhibitors of tim23-1 mutant yeast, primary screen, luminescence, uHTS; S. cerevisiae tim23-1 growth, BacTiter-Glo luminescence, 24 h; inhibition, % at 20 µM; actives 1.3% (n = 330,000); AID 463212, 2010;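 active = growth inhibition of the mutant yeast at or above 50%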;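 note: temperature-sensitive mutant grown at 25 °C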
tim10-1 inh: growth inhibitors of tim10-1 mutant yeast, primary screen, luminescence, uHTS | AID 463190, 2010 | S. cerevisiae tim10-1 ts strain growth, BacTiter-Glo, 24 h | inhibition, % at 20 µM | actives 2.2% (n = 330,000);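 active = inhibition of at least 40%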;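 note: mutant grown at 25 °C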
tim10-1 conf: growth inhibitors of tim10-1 mutant yeast, confirmation, single concentration, luminescence, S. cerevisiae | shares compounds with tim10-1 inh | S. cerevisiae tim10-1 ts strain growth, BacTiter-Glo, 24 h | inhibition, % at 20 µM | actives 56% (n = 7,400) | AID 463213, 2010;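 active = inhibition of yeast growth at or above a set limit in either of two repeat tests at 20 µM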;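 note: tim10-1 mutant grown at permissive 25 °C to find synthetic lethal compounds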
Numbers stand for hits; . = inactive; / = no result shown. In the library only some 4.4% were active in any assay of this set; here they are far more common.

SMILES	SKKanGAS inh	PfHsp90 set2	TIM10 inh	tim23-1 inh	tim10-1 inh	tim10-1 conf
CCOC(=O)c1cnc(Nc2nc3ccccc3o2)nc1CSc1nnc(C)s1	.	.	.	.	49.5	.
Cc1ccc(-c2nc(C(=O)NCCCN3CCOCC3)cc3c2[nH]c2ccccc23)cc1	.	/	.	.	40.5	32.4
O=S(=O)(NCCSCc1ccc(Cl)cc1Cl)c1ccc2c(c1)OCCO2	.	.	.	.	45.0	33.5
COc1ccc(-c2ccc(-c3nc4ccc(C)cn4c3NC3CCCCC3)cc2OC)cc1	.	.	.	.	.	/
COc1cc(/C=C(\C#N)C(=O)N2CCOCC2)cc(Br)c1O	.	.	.	.	.	/
O=C(CCNC(=O)c1ccccc1)NNC(=O)c1ccccc1Br	/	.	.	.	.	/
CC1CCN(C(=O)c2[nH]cnc2C(=O)Nc2cccc(Cl)c2)CC1	/	.	.	.	.	/
C/C(=N\NC(=S)NCc1ccccc1)c1ccc(Cl)s1	.	.	.	.	41.3	32.5
O=C(C1CCN(S(=O)(=O)c2cccc3nsnc23)CC1)N1CC=C(c2ccccc2)CC1	.	.	.	.	42.6	.
C=C[C@@](C)(O)CC[C@@H]1[C@@]2(C)CCCC(C)(C)[C@@H]2CC[C@@]1(C)O	.	.	.	.	41.9	.
Cc1ccc(NC(=O)C2=NNC(=O)CC2)cc1S(=O)(=O)Nc1ccc(SC(F)F)cc1	/	.	.	.	.	/
COc1cc(C)ccc1OCc1cc(C(=O)N(C)CCCN2CCOCC2)no1	.	.	.	.	.	/
Clc1ccc(Cn2c(-c3cccnc3Cl)nc3ccccc32)c(Cl)c1	.	.	.	.	42.0	.
COc1ccccc1N1CCN(C(=O)c2cc(-c3ccc(F)cc3)[nH]c2C)CC1	.	.	.	.	43	41
COc1ccc(C(=O)/C=C/c2ccccc2)c(OC)c1	.	.	.	.	40	.
O=C(COn1nnc2ccccc21)N1CCN(Cc2ccccc2)CC1	.	.	.	.	.	/
N/C(=N\OC(=O)CCC1CCCC1)c1ccccc1	.	.	.	.	52.4	44.4
N/C(=N\OC(=O)CSc1ccccc1)c1cccc([N+](=O)[O-])c1	.	.	.	.	42.1	40.3
COC(=O)/C(N=Nc1cccc(C(F)(F)F)c1)=C(\C)O	.	.	.	.	.	/
CCc1nc2ccc(C(=O)N3CCN(c4cccc(OC)c4)CC3)cc2nc1CC	.	.	.	.	46	.
Cc1ccc2c(c1)C1CN(C)CCC1N2C(=O)c1ccc(Cl)c(S(=O)(=O)N2CCOCC2)c1 (centres undefined)	.	.	.	.	.	/
Cc1ccc(C(C)(C)NC(=O)C2CCC(=O)N(CC3CCCCC3)C2)cc1 (centres undefined)	.	.	.	.	.	/
c1csc(-c2nc(NCC3CCCO3)c3ccccc3n2)c1 (centres undefined)	.	.	.	.	.	/
Cc1ccc(S(=O)(=O)N(Cc2ccccc2)c2ccccc2C(=O)NCc2cccnc2)cc1	.	.	.	.	40.9	.
COc1ccccc1N1CCN(C(=O)c2oc3cc(C)cc(C)c3c2C)CC1	.	.	.	.	45	.
COc1cc(C2CC(=O)Oc3cc(C)c(Br)c(C)c32)cc(OC)c1OC (centres undefined)	/	.	.	.	.	/
